Among the test systems are HCT-15 colon; HT29 colon; SNB-75 CNS; SNB-19 CNS; PC-3 prostate; SK-MEL-5 melanoma; UACC-62 melanoma; LOX IMVI melanoma; SK-MEL-28 melanoma; SK-MEL-2 melanoma; SN12C renal; UO-31 renal; TK-10 renal; ACHN renal; A498 renal; CCRF-CEM leukemia; MOLT-4 leukemia; CAKI-1 renal.
Assay in all cases: NCI-60 one-dose screen, 48 h (100 = growth as untreated, 0 = no growth, -100 = all killed)
Holding throughout (conditions): 10 µM unless noted

Compounds without any hit were thinned out: in the full panel of roughly 83,000, 20% have a hit.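 Each cell line was grown in a 96-well plate and treated with one concentration of compound for 48 hours. Values below 10 were considered active.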 Values without a mark were called inactive. Active and inactive are the calls of the source.

As for `O=C(/C=C/c1ccc(B(O)O)cc1)/C=C/c1ccc(B(O)O)cc1`, the growth was 8.01% (active) in the experiment with HCT-15 colon; -8.22% (active) in the experiment on HT29 colon; 72.4% in the experiment with SNB-75 CNS; 69% with SNB-19 CNS; 57.1% in the experiment on PC-3 prostate; 85.5% in the experiment on SK-MEL-5 melanoma. Moreover, the growth in the experiment on UACC-62 melanoma is 13%; in the experiment with LOX IMVI melanoma, -36.5% (active); in the experiment with SK-MEL-28 melanoma, 86.7%; with SK-MEL-2 melanoma, 110%; with SN12C renal, 57.5%; with UO-31 renal, -72.3% (active). The growth in the experiment with TK-10 renal was 99.3%; with ACHN renal it was 86.8%; in the experiment on A498 renal, 71.1%; in the experiment on CCRF-CEM leukemia, 25%; in the experiment on MOLT-4 leukemia, 51%.

Consider `O=C(NC(Cc1ccccc1)C(=O)CCl)OCc1ccccc1` (configuration not stated), for which the growth was 58.6% in the experiment with HCT-15 colon; 53.6% in the experiment on HT29 colon; 83.7% in the experiment with SNB-75 CNS; 82.2% in the experiment on SNB-19 CNS; 67.5% with PC-3 prostate; 75.9% in the experiment with SK-MEL-5 melanoma. Also, the growth is 68% in the experiment on UACC-62 melanoma; -7.12% (active) in the experiment with LOX IMVI melanoma; 85.8% in the experiment on SK-MEL-28 melanoma; 8.62% (active) in the experiment with SK-MEL-2 melanoma; 56.7% in the experiment on SN12C renal; 59.6% with UO-31 renal. The growth in the experiment on TK-10 renal is 84.8%; in the experiment with ACHN renal it was 72%; in the experiment with CAKI-1 renal, 48.2%; with A498 renal it was 98.7%; in the experiment on CCRF-CEM leukemia it was -4.62% (active); in the experiment on MOLT-4 leukemia it was 12.2%.

Take `NC1=CSC2=N/C(=C\c3ccc(Cl)cc3)C(=O)N12`: the growth in the experiment with HCT-15 colon is 66.7%; with HT29 colon it was 62.6%; in the experiment with SNB-75 CNS, 87.4%; in the experiment with SNB-19 CNS, 87%; in the experiment with PC-3 prostate it was 80.6%; in the experiment on SK-MEL-5 melanoma, 72.6%. The growth in the experiment with UACC-62 melanoma was 90.3%; with LOX IMVI melanoma it was 50.6%; with SK-MEL-28 melanoma it was 96.3%; in the experiment on SN12C renal, 76.8%; with UO-31 renal it was 58.2%; in the experiment with TK-10 renal, 72.8%. Moreover, the growth was 88.3% with ACHN renal; 38.8% with CAKI-1 renal; 65.6% with A498 renal; -13.5% (active) in the experiment on CCRF-CEM leukemia; 8.12% (active) in the experiment on MOLT-4 leukemia.

`COc1ccc(/C=c2/c(=O)[nH]c3nc4sc(C)c(C)c4c(=O)n23)cc1`: the growth is 73.2% in the experiment on HCT-15 colon; 88.1% in the experiment on HT29 colon; 93.2% in the experiment with SNB-75 CNS; 88.4% with SNB-19 CNS; 91% in the experiment with PC-3 prostate; 90.8% in the experiment on SK-MEL-5 melanoma. In addition, the growth was 80.4% in the experiment on UACC-62 melanoma; 91.1% in the experiment with LOX IMVI melanoma; 102% in the experiment with SK-MEL-28 melanoma; 84% with SN12C renal; 73% with UO-31 renal; 101% in the experiment with TK-10 renal. Further, the growth is 91.5% in the experiment with ACHN renal; 74.2% with CAKI-1 renal; 101% with A498 renal; 66.9% in the experiment on CCRF-CEM leukemia; 62.3% in the experiment on MOLT-4 leukemia.

Take `COc1ccc(-c2nn(-c3ccccc3)cc2/C=C2\SC(=O)NC2=O)cc1`: the growth was 89.4% in the experiment on HCT-15 colon; 114% in the experiment with HT29 colon; 66.3% in the experiment on SNB-75 CNS; 89.2% in the experiment with SNB-19 CNS; 99.6% with PC-3 prostate; 83.1% in the experiment with SK-MEL-5 melanoma. For the same compound, the growth is 89.2% in the experiment with UACC-62 melanoma; 59% with LOX IMVI melanoma; 112% in the experiment on SK-MEL-28 melanoma; 100% with SK-MEL-2 melanoma; 90.8% in the experiment on SN12C renal; 80% in the experiment on UO-31 renal. Besides, the growth in the experiment on TK-10 renal was 99.7%; in the experiment on ACHN renal, 96%; in the experiment on CAKI-1 renal, 83.2%; in the experiment with A498 renal, 72%; in the experiment with CCRF-CEM leukemia, 91.9%; with MOLT-4 leukemia, 96.4%.

As to `O=c1c2cccc3c(NC4CCCCC4)ccc(c32)c2nc3ccccc3n12`, the growth is 74.8% with HCT-15 colon; 76.8% with HT29 colon; 83% in the experiment with SNB-75 CNS; 89.4% in the experiment on SNB-19 CNS; 80% in the experiment with PC-3 prostate; 66.1% with SK-MEL-5 melanoma. In addition, the growth is 82.8% in the experiment with UACC-62 melanoma; 73.4% in the experiment on LOX IMVI melanoma; 92.1% in the experiment with SK-MEL-28 melanoma; 87% in the experiment on SN12C renal; 41.4% with UO-31 renal; 77.4% in the experiment with TK-10 renal. The growth in the experiment on ACHN renal is 72.9%; in the experiment on CAKI-1 renal, 47.2%; in the experiment on A498 renal it was 99.1%; with CCRF-CEM leukemia, 65.4%; with MOLT-4 leukemia it was 49.8%.

For `COc1cccc2c1C(=O)c1c(O)c3c(c(O)c1C2=O)C[C@@](O)(/C(C)=N/NC(=O)c1ccc(Cl)cc1)C[C@@H]3OC1CC(N)C(O)C(C)O1` (some centres not stated), the growth with HCT-15 colon is 16.4%; in the experiment with HT29 colon, -42.6% (active); with SNB-75 CNS, -84.3% (active); with SNB-19 CNS, 5.54% (active); with PC-3 prostate it was -36.5% (active); with SK-MEL-5 melanoma, -45.2% (active). Also, the growth is -72.8% (active) in the experiment on UACC-62 melanoma; -44.6% (active) with LOX IMVI melanoma; -32.3% (active) with SK-MEL-28 melanoma; -81.1% (active) in the experiment with SK-MEL-2 melanoma; 5.79% (active) in the experiment with SN12C renal; -40.4% (active) in the experiment with UO-31 renal. Also, the growth with TK-10 renal was -23.2% (active); in the experiment with ACHN renal it was -36.3% (active); in the experiment on CAKI-1 renal, -53.2% (active); in the experiment on A498 renal, -88.4% (active); with CCRF-CEM leukemia, -10.8% (active); with MOLT-4 leukemia, -31.3% (active).

Consider `CCCCCCCCCCCCCCCCNCCC[C@@H](C)[C@H]1CC[C@H]2[C@@H]3[C@H](OCCCN)C[C@@H]4C[C@H](OCCCN)CC[C@]4(C)[C@H]3C[C@H](OCCCN)[C@]12C`, for which the growth with HCT-15 colon is 7.08% (active); with HT29 colon, -41% (active); in the experiment on SNB-75 CNS, -64.8% (active); in the experiment with SNB-19 CNS, -66.6% (active); with PC-3 prostate, -14.4% (active); in the experiment on SK-MEL-5 melanoma, 3.14% (active). Also, the growth is -64.2% (active) in the experiment with UACC-62 melanoma; -60.4% (active) in the experiment with LOX IMVI melanoma; -64.7% (active) in the experiment on SK-MEL-28 melanoma; -82.9% (active) in the experiment with SN12C renal; -52.5% (active) with UO-31 renal; -60.3% (active) in the experiment with TK-10 renal. In addition, the growth with ACHN renal was -26.5% (active); in the experiment with CAKI-1 renal it was -70.8% (active); with A498 renal it was -5.88% (active); in the experiment on CCRF-CEM leukemia, -45.5% (active); in the experiment on MOLT-4 leukemia, -33.7% (active).

Consider `C#Cc1nc(Nc2cc(C)[nH]n2)c2ccccc2n1`, for which the growth was -25.6% (active) in the experiment on HCT-15 colon; -30.1% (active) with HT29 colon; -88.9% (active) in the experiment with SNB-75 CNS; 13.3% in the experiment on SNB-19 CNS; -42.1% (active) in the experiment with PC-3 prostate; -84.9% (active) in the experiment on SK-MEL-5 melanoma. The growth in the experiment with UACC-62 melanoma was -81.5% (active); in the experiment on LOX IMVI melanoma it was -74.8% (active); in the experiment on SK-MEL-28 melanoma it was -58.5% (active); in the experiment on SK-MEL-2 melanoma, -53.2% (active); in the experiment with SN12C renal, -31.6% (active); in the experiment with UO-31 renal, -36.1% (active). Besides, the growth with TK-10 renal was -21.3% (active); with ACHN renal it was -42.4% (active); in the experiment with CAKI-1 renal, -70% (active); in the experiment on A498 renal, -93.6% (active); in the experiment on CCRF-CEM leukemia, 2.05% (active); in the experiment on MOLT-4 leukemia, -19.8% (active).

(Values after PubChem BioAssay (NCI).)
